CYP2C19 act – human CYP2C19 activators, primary screen, biochemical, luminescence; recombinant CYP2C19, luciferin-H EGE luminescence; active compounds read high; 0 = fully inhibited enzyme, 1 = untreated enzyme; activation factor at 5 µM; 96,000 tested, under 10 active; AID 1025, 2008;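 active = activation factor of at least 2 at 5 µM in the primary screen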;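 also: 0 = wells with 2.5 mM tranylcypromine and 1 = vehicle-only wells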
PostGolgi ctrl – growth inhibition of yeast control strain, primary screen, counter-screen for post-Golgi transport modulator project | efflux-deficient yeast background strain, growth absorbance A615, 16 h | inhibition, % at 10 µM | 98,000 tested, 5% active
CYP2C9 inh – blockers of cytochrome P450 2C9 activity – biochemical, luminescence, ADME assay, primary screen; P11712; CYP2C9 Supersomes, luciferin-H conversion; inhibition, % at 5 µM; 96,000 tested, 20% active;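 active = blocking of liver enzyme CYP2C9 beyond about 50% at 5 µM, limit read from the data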
Target sequence (P11712 whole entry, looked up): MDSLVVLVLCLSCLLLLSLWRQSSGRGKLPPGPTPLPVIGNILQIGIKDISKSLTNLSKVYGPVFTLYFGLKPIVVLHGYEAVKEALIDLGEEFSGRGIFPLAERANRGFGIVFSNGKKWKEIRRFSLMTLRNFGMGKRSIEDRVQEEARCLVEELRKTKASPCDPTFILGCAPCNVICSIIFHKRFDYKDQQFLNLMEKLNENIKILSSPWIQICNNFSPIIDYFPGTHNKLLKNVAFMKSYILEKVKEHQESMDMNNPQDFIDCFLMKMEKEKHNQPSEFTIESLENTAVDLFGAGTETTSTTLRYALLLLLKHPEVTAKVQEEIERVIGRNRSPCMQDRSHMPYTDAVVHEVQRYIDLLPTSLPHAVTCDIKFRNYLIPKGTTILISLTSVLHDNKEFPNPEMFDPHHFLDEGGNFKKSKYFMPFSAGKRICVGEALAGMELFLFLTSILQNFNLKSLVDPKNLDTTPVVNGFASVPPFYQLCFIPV
CYP2C9 act – human CYP2C9 activators, primary screen, biochemical, luminescence. recombinant CYP2C9, luciferin-H conversion; active compounds read high; factor 1 = untreated enzyme, 0 = blocked. AID 1024, 2008. Cytochrome P450 2C9 (Homo sapiens), P11712. 96,000 tested, 1.4% active. activation factor at 5 µM;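 active = activation factor of 2 or more for CYP2C9 at a 5 µM dose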;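 also: 0 = sulfaphenazole-blocked wells and 1 = vehicle-only wells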
CYP2C19 inh – blockers of cytochrome P450 2C19 activity – biochemical, luminescence, ADME assay, primary screen; P33261; CYP2C19 Supersomes, luciferin-H EGE luminescence, 30 min; 96,000 tested, 21% active; inhibition, % at 5 µM; AID 778, 2007;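 active = CYP2C19 inhibition above a set limit at 5 µM in the primary screen, cut at about 50% in these data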;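 also: plate controls were negative control wells for no effect and 2.5 mM tranylcypromine positive control for full effect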
PostGolgi yeast – phenotypic screen on post-Golgi transport, primary screen. post-Golgi transport phenotypic cell assay. 98,000 tested, 0.9% active. inhibition, % at 10 µM. AID 739, 2007;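 also: yeast cells grown in 1536-well plates; yeast grown about 18 h at 30C before absorbance read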
* = called active by the depositor; . = no result given. The list is not random: actives were taken first. Their share in the collection is about 32%. Rule as the data show it, unless noted: active = inhibition above about 30%; inactive = the rest.

SMILES	CYP2C19 act	PostGolgi ctrl	CYP2C9 inh	CYP2C9 act	CYP2C19 inh	PostGolgi yeast
Cc1ccc(NC(=O)CS(=O)CC(=O)NCCCN(C)c2ccccc2)cc1 (stereo not drawn)	0.4	1	84*	0.2	60*	1
O=C(COC(=O)c1n[nH]c2ccccc12)NC(=O)NC1CCCC1	0.9	2	27	0.7	11	7
Nc1c(S(=O)(=O)c2ccccc2)c2nc3ccccc3nc2n1Cc1ccco1	0.8	30*	36	0.6	18	-22
CC1(C)NC(=O)N(CCOCCOc2cccc(Oc3ccccc3)c2)C1=O	0	-12	84*	0.2	96*	-6
CC(C)(C)c1cc2cccnc2n1Cc1cccc(Cl)c1	0.5	10	16	0.8	48	3
O=S(=O)(Nc1ccc(O)c(Sc2nc3ccccc3s2)c1)c1ccc(Cl)cc1	1	28	14	0.9	-1	37*
c1ccc2c(c1)OCC(c1nnc3n1-c1ccccc1SC3)O2 (stereo not drawn)	0	2	85*	0.2	96*	4
CCOC(=O)c1oc2ccccc2c1NC(=O)COC	0.7	10	31	0.7	35	7
COc1ccc(S(=O)(=O)NCCc2csc(-c3cccnc3)n2)cc1	0.1	22	60*	0.4	93*	5
CSc1ccc(C2C(C#N)=C(N)N(c3ccccc3)C3=C2C(=O)CCC3)cc1 (stereo not drawn)	0.3	12	90*	0.1	74*	1
COC(=O)C1=C(O)/C(=C\c2ccc(O)c(OC)c2)N=C1C	0.8	12	23	0.8	15	-8
O=C(Cn1c(CN2CCCCC2)nc2ccccc2c1=O)Nc1ccccc1	0.1	14	41	0.6	88*	-5
O=C(NCc1ccccn1)C1CCCN(S(=O)(=O)c2ccccc2)C1 (stereo not drawn)	1.1	-3	1	1	-7	-5
Cc1ccc(C(=O)N(Cc2ccc3c(c2)OCO3)Cc2nc3ccccc3c(=O)[nH]2)cc1	0.5	16	39	0.6	45	-5
CC(C)c1nc(NCC2CCCO2)c(C#N)c2c1COC(C)(C)C2 (stereo not drawn)	0.5	18	82*	0.2	54*	2
CN1CCN(CCC(=O)N2c3ccccc3Sc3ccc(C(F)(F)F)cc32)CC1	0.8	4	17	0.8	19	3
COc1cc(C)nc(OCCNC(=O)COc2ccc(Cl)cc2C)n1	0.3	14	46	0.5	73*	2
O=C(NCc1ccco1)c1csc2c1CCCCC2	0.6	11	-317	4.2*	43	1
CCOC(=O)Cc1c(C)nc2cc(-c3ccc(Cl)cc3)[nH]n2c1=O	1	1	2	1	-3	-1
CCn1cnc2cc(NCc3cccc(OC)c3O)ccc21	0.6	10	3	1	37	2
O=C(Cn1c(-c2ccccc2)noc1=O)Nc1ccc(N2CCCCCC2)cc1	1.1	13	2	1	-10	4
O=C(O)CSC1CC(=O)N(c2ccc(Cl)c(Cl)c2)C1=O (stereo not drawn)	0.4	10	33	0.7	64*	-35
CCCC(C)C(=O)NCc1ccc2c(c1)OCO2 (stereo not drawn)	0.7	8	28	0.7	32	-2
COc1ccc(S(=O)(=O)N2CCCN(CCC(=O)Nc3cccc(C(F)(F)F)c3)CC2)cc1	0.5	10	-6	1.1	49	-5
Cc1ccc(S(=O)(=O)NNc2ccccc2)cc1	0.8	19	-16	1.2	20	-6
N#CCCN1CCN(C(=S)c2ccc(-c3cc(Cl)ccc3Cl)o2)CC1	0.7	27	-174	2.7*	30	2
CCCCNC(=O)C1=C(N)C(C(=O)Nc2ccc(C)c(S(=O)(=O)N3CCCCC3)c2)SC1=Nc1ccc(C)cc1C (stereo not drawn)	0.9	1	79*	0.2	13	8

Source: PubChem BioAssay (several laboratories)
